# Shown are actives, neighbours in structure and some others; about 19% of the full set was active somewhere.
# HT1080 IDH1KD tx: qHTS for induction of synthetic lethality in tumor cells producing 2HG: qHTS for the HT-1080-IDH1KD cell line. 360,000 tested, 2% active. HT-1080 IDH1 knockdown viability, ATP luminescence, 48 h. AID 686971, 2013. Potency, µM (highest dose often 46.1 µM), without a hit: at the top dose activity, negative = toxicity, actives largely listed as cytotoxic;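 further: potency means the concentration at half of the fitted maximal effect; 0% = DMSO wells and -100% = cell-free medium wells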
#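 Knockdown cells (IDH1KD HT-1080) received compounds 2 h after plating at 750 cells/well and were kept 48 h at 37 °C in 5% FBS RPMI. A CellTiter-Glo luminescence read gave % activity for curve fitting.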
# TDP1 cell CPT: qHTS for Inhibitors of human tyrosyl-DNA phosphodiesterase 1 (TDP1): qHTS in cells in presence of CPT | chicken DT40 Tdp1-/-;hTDP1 cells + 20 nM CPT, ATP luminescence, 48 h | Potency, µM (top dose mostly 46.2 µM), for inactives: at the highest dose activity change, negative = growth inhibition, hits mostly inhibitors | 420,000 tested, 12% active | AID 686979, 2013; further: potency means the concentration at half of the fitted maximal effect; nearly all actives have a fitted effect of over 55% in size
#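 Chicken DT40 Tdp1-/- cells complemented with human TDP1, 400 cells/well, exposed to compounds plus 20 nM camptothecin for at least 48 h at 37 C; viability read as ATP content by CellTiter-Glo luminescence.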
# IL-1B inflam inh: qHTS for Inhibitors of Inflammasome Signaling: IL-1-beta AlphaLISA Primary Screen. THP-1 LPS/ATP IL-1B secretion, AlphaLISA, 16 h; hits give low values. activity change, % at 57.5 µM. 360,000 tested, 4.7% active; in the data active means activity change below about -50%; inconclusive means mostly about -30% to -49%
#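 Secreted IL-1B measured by AlphaLISA bead assay after 16 h compound exposure of THP-1 cells; compounds (final up to 57.5 uM) added 1 h before LPS (250 ng/mL) and ATP (1.25 mM) stimulation; lower signal means less secretion.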
# HT1080NT lethal: qHTS for induction of synthetic lethality in tumor cells producing 2HG: qHTS for the HT-1080-NT fibrosarcoma cell line; AID 686970, 2013; HT-1080-NT fibrosarcoma viability, CellTiter-Glo ATP luminescence, 48 h; Potency, µM (highest dose often 46.1 µM), without a hit: top-dose activity, negative = less viability, usual class: cytotoxic; 360,000 tested, 1.6% active;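 further: NT is the 2HG producing partner of a matched IDH1 knockdown line; potency means the concentration at half of the fitted maximal effect; 0% = DMSO-treated cells and -100% = media-only wells without cells; nearly all actives have a fitted effect of over 55% in size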
#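 HT-1080-NT fibrosarcoma cells (2HG-overproducing), 750 cells/well in RPMI with 5% FBS, dosed after 2 h and incubated 48 h at 37C. CellTiter-Glo luminescence normalized to DMSO and no-cell wells; concentration-response curves fitted and classed.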
# DT40 TDP1 no CPT: qHTS for Inhibitors of human tyrosyl-DNA phosphodiesterase 1 (TDP1): qHTS in cells in absence of CPT. Potency, µM (series often up to 46.2 µM), for inactives: at the highest dose activity change, negative = growth inhibition, actives largely listed as inhibitors. DT40 Tdp1-/- hTDP1 cells, no CPT, ATP luminescence, 48 h. 420,000 tested, 15% active; further: potency means the concentration at half of the fitted maximal effect; nearly all actives have a fitted effect of over 55% in size
#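 Chicken DT40 Tdp1-/- cells complemented with human TDP1, screened without camptothecin (DMSO vehicle only), 400 cells/well. Compounds pin-transferred, cells incubated at 37 °C for at least 48 hr. Growth read as ATP-dependent luminescence (CellTiter-Glo, 30 min at RT).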
# * = called active by the depositor; ? = inconclusive; . = no result shown. Unless noted, the call rests on the fitted dose curve; in most records, active means well fitted curve in the direction sought with a large enough effect; inconclusive means small, poorly fitted or top-dose-only effect, or another doubt; inactive means no such curve, though single readings can be large; an effect the other way counts as inactive or inconclusive. Unless noted, on the % scale 0 is the no-effect control and ±100 the full control effect.
SMILES,HT1080 IDH1KD tx,TDP1 cell CPT,IL-1B inflam inh,HT1080NT lethal,DT40 TDP1 no CPT
O=C(O)c1ccc(/C=N/Nc2ccc(F)cc2F)cc1,5.17µM*,14.1%,3.0,3.26µM*,1.7%
COc1cccc(CCNC(=O)c2cc(COc3cccc(OC)c3)on2)c1,-8.0%,?,-1.0,-2.8%,16.4µM*
S=C(Nc1ccccc1)N1CCC(C2CCN(C(=S)Nc3ccccc3)CC2)CC1,4.5%,-2.2%,-6.9,9.3%,1.7%
O=C(NCC1CC1)C1(C(F)(F)F)CC(CCCO)CCCO1 (configuration not stated),13.3%,-4.1%,17.2,-0.3%,5.4%
CCOc1ccc(Cl)cc1-c1cc(C(=O)Nc2ccc(C(C)C)cc2)[nH]n1,-25.2%,?,-8.9,-23.8%,16.4µM*
Cc1ccc([N+](=O)[O-])cc1-c1ccc(/C=N/NC(=O)c2cc3c(ccc4ccccc43)o2)o1,8.9%,?,1.9,17.1%,8.2µM*
C=CC[C@@H](CC(=O)N(CCO)Cc1ccccc1)C(=O)N[C@H](COC(=O)[C@@H](CC=C)Cc1ccc(F)cc1)Cc1ccccc1,?,?,-63.5*,?,23.1µM*
COc1ccc(C2=C(C)C(N3CCN(c4ccc(OC)cc4)CC3)=NS2(=O)=O)cc1,.,-4.0%,.,.,-5.6%
C[C@H](NC(=O)C1CCN(S(=O)(=O)c2ccccc2)CC1)C(=O)NC1CC1,-1.6%,-10.4%,17.1,3.9%,-3.4%
Cc1ccc(CN2CCN(CC(=O)N=Nc3c(O)[nH]c4ccccc34)CC2)cc1,-23.6%,?,-2.0,-14.4%,14.6µM*
Cc1ccc(OCc2nnc(-c3ccccc3)o2)cc1,.,-3.3%,.,.,-13.1%
CCN1CCCc2cc(CN(CCN3CCOCC3)C(=S)Nc3ccccc3C)ccc21,0.6%,-17.5%,25.4,-3.5%,0.8%
CC1=NN(c2ccc(Cl)cc2)C(=O)/C1=C\c1cccn1-c1ccc(S(N)(=O)=O)cc1,?,?,?,?,14.6µM*
CC(C)Cn1cc(NC(=O)N2CCN(c3ccc(F)cc3)CC2)c2ccccc2c1=O,.,14.6µM*,.,.,18.4µM*
Cc1ccc(OCCC(=O)Nc2ccc(F)c(F)c2)cc1,-0.4%,-25.3%,0.0,3.4%,?
COc1ccc(-c2cc(-c3nnc(COC(=O)C4CC4C)o3)c3ccccc3n2)cc1OC (configuration not stated),10.1%,20.6µM*,-52.5*,4.1%,16.4µM*
Cc1ccc(F)cc1NC(=O)/C=C/c1ccc(S(=O)(=O)N2CCOCC2)cc1,6.7%,?,-23.6,11.0%,?
CNc1ncnc2c1ncn2[C@H]1CN(Cc2ccccc2)C[C@@H](CO)O1,?,?,40.7,?,-9.5%
Cn1c(N)c(C(=O)COC(=O)c2cc(-c3ccco3)nc3ccccc23)c(=O)n(C)c1=O,-11.4%,20.6µM*,-24.7,-16.5%,16.4µM*
O=C(Nc1ccc(Br)cc1)C1CCCN(S(=O)(=O)c2cccnc2)C1 (configuration not stated),-1.2%,23.1µM*,6.8,-2.7%,25.9µM*
CC(=O)NC(Cc1ccccc1F)C(=O)NC1CCN(S(=O)(=O)c2ccccc2)CC1 (configuration not stated),-3.6%,-3.6%,-2.5,-0.2%,-5.2%
CC(C)NCC(O)c1ccc(O)c(O)c1 (configuration not stated),9.9%,?,-24.5,?,-24.5%
COc1ccc(/C=N/NC(=O)c2cccc([N+](=O)[O-])c2)cc1OS(=O)(=O)c1ccc(C)cc1,?,4.11µM*,16.0,?,2.59µM*
CCc1nc2c(OCC3CCCCC3)cccn2c1N(C)C(=O)c1ccc(OC)cc1,?,18.4µM*,.,?,18.4µM*
COCCNC(=O)Cn1c(=O)n(Cc2ccco2)c(=O)c2ccccc21,11.7%,6.4%,-6.3,-0.7%,2.0%
SMILES,HT1080 IDH1KD tx,TDP1 cell CPT,IL-1B inflam inh,HT1080NT lethal,DT40 TDP1 no CPT
CCN(CCNC(=O)c1ccc(CSc2nc3ccncc3[nH]2)cc1)c1ccccc1,4.9%,-1.4%,35.9,0.3%,-9.5%
CC(=O)c1cn(-c2ccc(Cl)cc2)c(=O)n(Cc2ccc(F)cc2)c1=O,-19.9%,?,-4.8,-12.5%,9.2µM*
CCOC(=O)[C@]12CCC=C1N(Cc1ccc(Cl)cc1Cl)C(=O)[C@H](CC(=O)NCCC(C)C)C2,?,?,0.0,?,20.6µM*
Cc1ccc(CN2CCC2(C)C(=O)NC2CCc3ccccc32)cc1 (configuration not stated),-21.6%,?,0.6,-17.4%,23.1µM*
O=C(NNC1=C(C(=O)C(F)(F)F)CCC1)c1ccc(Br)cc1,10µM*,?,37.4,?,16.4µM*
COc1cccc2c1C(=O)c1c(O)c3c(c(O)c1C2=O)C[C@@](O)(C(=O)CO)C[C@@H]3OC1CC(N)C(O)C(C)O1 (some centres not stated),4.61µM*,0.291µM*,-105.4*,?,0.259µM*
COCCn1c(SCC(=O)c2c[nH]c3ccccc23)nc2cc(C(=O)NCC(C)C)ccc2c1=O,.,?,.,.,-19.4%
CCOC(=O)c1sc(NN=C(C(=O)OC)C(=O)OC)c(C(=O)OCC)c1C,0.1%,?,-13.1,-21.0%,?
Cc1ccc(C(c2cc(Cl)c3cccnc3c2O)N2CCN(C)CC2)cc1 (configuration not stated),?,?,44.6,?,?
CCN1CCN(C(=O)CS(=O)(=O)Cc2nc(-c3cccc(OC)c3)oc2C)CC1,0.6%,-14.7%,-14.8,-0.1%,10.9%
CC(C)c1ccc(NC(=O)Cn2c(=O)n(CC3CCC(C(=O)NCCc4ccccc4)CC3)c(=O)c3ccccc32)cc1 (configuration not stated),.,16.4µM*,.,.,14.6µM*
Clc1cccc(-c2nc3ccc(Cl)cn3c2Cc2ccsc2)c1,-9.5%,?,103.3,-13.6%,?
Cc1[nH]n(C(N)=S)c(=O)c1N=Nc1ccc(S(=O)(=O)N2CCCCCC2)cc1,-1.1%,?,0.0,-3.0%,20.6µM*
COc1ccc(N=C2O/C(=C/c3sc(=S)n(CC4CCCO4)c3O)N=C2C#N)cc1 (configuration not stated),-19.5%,?,-12.2,0.0%,29.1µM*
CCOC(=O)N1CCN(Cc2nc3cc(NC(=O)CC(C)C)ccc3n2C(C)C)CC1,.,0.82µM*,.,.,0.731µM*
NS(=O)(=O)c1cccc(NC(=O)CSc2nc3ccc(Cl)cc3[nH]2)c1,-1.1%,10.3%,-19.6,-0.9%,?
O=C(C=Cc1ccc2c(c1)OCO2)c1ccccc1,16.4µM*,?,-72.2*,?,16.4µM*
CCCNc1nc(=S)n(-c2ccccc2)c(C)c1C(C)=O,3.5%,-4.5%,0.0,4.2%,-6.3%

# Screening results (PubChem)
